# PubChem BioAssay (EPA / NIEHS)
# Where “and” joins values, the source holds several entries; their conditions need not be identical. Equal entries are not always repeated. Inconclusive results are not listed. Calls of active or inactive are those of the source. Rule for the calls, unless noted: active = hit-call score of the fitted dose curve at least 0.9, where 1 is the maximum; inactive = score below 0.9.
# Tests used:
# [1] = CCTE_Shafer_MEA_acute_AB: CCTE's Alamar Blue Assay for Cytotoxicity in the Neural Acute Assay, Shafer Lab (AID 2284069; active = hit-call score of the fitted dose curve at least 0.9, where 1 is the maximum;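 note: active compounds lower the viability signal compared with DMSO wells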)
# Summary of the method: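 Cytotoxicity endpoint for acute MEA exposures of primary rat cortical neurons on day 13 or 15. Resazurin reduction is read fluorescently at 544/590 nm, with DMSO as the negative-control baseline.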
# [2] = CCTE_Shafer_MEA_acute_LDH: CCTE's Lactate Dehydrogenase Assay for Cytotoxicity in the Neural Acute Assay, Shafer Lab (AID 2284086; active = hit-call score of the fitted dose curve at least 0.9, where 1 is the maximum;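 note: active means LDH release rises above DMSO vehicle level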)
# Summary of the method: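 Cytotoxicity readout: spectrophotometric LDH activity in supernatant of rat primary cortical neurons, post-plating day 13 or 15, sampled after 40 min compound exposure; signal gain relative to DMSO baseline.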
# [3] = UKN5_HCS_SBAD2_neurite_outgrowth: University of Konstanz (UKN) Leist Lab Neurite Outgrowth Assay in human iPSC-derived immature Dorsal Root Ganglia Neurons (UKN5) (AID 2284070); details: actives raise or lower the signal
# Summary of the method: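 Neurite outgrowth is quantified as calcein-AM-labelled neurite area in human iPSC-derived peripheral neurons treated for 24 h, starting 1 h after plating in medium with CHIR99021 (1.5 uM), SU5402 (5 uM) and DAPT (5 uM).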
# [4] = CCTE_Shafer_MEA_dev_mutual_information_norm: CCTE's Neural Network Formation Assay for Mutual Information Normalization, Shafer Lab (AID 2284091);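 for AC50: mutual information between electrodes summarised as area under curve across four recording days; potency is for a decrease in mutual information relative to DMSO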
# Summary of the method: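 Neurons from rat cortex were seeded at 1.5 x 10^5 cells/well onto PEI-coated MEAs in a laminin drop, then exposed to compound from day 0 for twelve days. Network recordings on four days gave mutual information, summarised by AUC relative to DMSO.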
# [5] = CCTE_Shafer_MEA_dev_correlation_coefficient_mean: CCTE's Neural Network Formation Assay for Mean Correlation Coefficient, Shafer Lab (AID 2284093);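 for AC50: well mean pairwise spike train correlation integrated as AUC over recording days 5 to 12; potency fitted for loss of correlation relative to DMSO vehicle wells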
# Summary of the method: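 Extracellular firing from rat cortical networks on 48-well MEAs, DMSO-referenced, negative fitting direction. Compound present from plating to DIV12; mean pairwise correlation per well integrated over DIV5–12 recordings by trapezoidal AUC.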
# [6] = UKN2_HCS_IMR90_neural_migration: University of Konstanz (UKN) Leist Lab Neural Crest Cell Migration Assay in human induced IMR90 Pluripotent Stem Cells (UKN2) (AID 2284204); details: actives raise or lower the signal
# Summary of the method: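 Stopper-exclusion migration (cMINC), human iPSC-derived neural crest cells; N2-S + EGF/FGF; compound added 24 h post-stopper removal, 24 h exposure. Readout: calcein-AM/Hoechst 30 min, HCS fluorescence imaging; bidirectional fitting, DMSO baseline.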
# [7] = UKN4_HCS_LUHMES_neurite_outgrowth: University of Konstanz (UKN) Leist Lab Neurite Outgrowth Assay in human LUHMES cells (UKN4) (AID 2284206); details: actives raise or lower the signal
# Summary of the method: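 Neurite area in dopaminergic-model LUHMES neurons is measured by high-content imaging of calcein-AM after 24 h treatment starting shortly after day-2 replating; Hoechst staining tracks viability.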
# [8] = IUF_NPC1b_proliferation_BrdU_72hr: Leibniz Research Institute for Environmental Medicine (IUF) 72-hour Neural Progenitor Cell Bromodeoxyuridine (BrdU) Proliferation Assay (NPC1b) (AID 2284207)
# Summary of the method: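 Luminescent BrdU ELISA measured DNA synthesis during the last 16 h of a 72 h exposure of primary human neural progenitor spheres grown with EGF and FGF. Signal was fitted relative to DMSO controls.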
# [9] = IUF_NPC1a_proliferation_area_72hr: Leibniz Research Institute for Environmental Medicine (IUF) 72-hour Neural Progenitor Cell Proliferation Area Assay (NPC1a) (AID 2284208)
# Summary of the method: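 Proliferation read as increase in sphere area by phase-contrast imaging over 72 h continuous compound exposure (no renewal) of hNPC spheres grown with EGF/FGF at 37C, 5% CO2. Growth-factor withdrawal served as positive control; DMSO as baseline.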
# [10] = IUF_NPC1_viability_72hr: Viability Assessment at 72 hours in the Leibniz Research Institute for Environmental Medicine (IUF) Neural Progenitor Cell Proliferation Assay (NPC1) (AID 2284209)
# Summary of the method: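 Three-day continuous exposure of human neural progenitor spheres under EGF/FGF-driven proliferation; cell viability scored by alamar blue signal versus DMSO.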
# [11] = CCTE_Mundy_HCI_Cortical_Synap_Neur_Matur_NeuriteSpotCountPerNeuriteLength: CCTE's Synaptogenesis and Neurite Maturation Assay in rat cortical cells for Neurite Spot Count per Neurite Length, Mundy Lab (AID 2284210)
# Summary of the method: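 Read-out: synaptophysin puncta counted along MAP2-stained neurites, normalised to neurite length, by automated high-content imaging. Rat cortical cells; AraC DIV 5; chemical dosing DIV 7; termination DIV 12. DMSO baseline.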
# [12] = CCTE_Mundy_HCI_Cortical_NOG_NeuriteLength: CCTE's Neurite Outgrowth Assay in rat cortical cells for Neurite Length, Mundy Lab (AID 2284213);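 for AC50: neurites imaged about 48 to 50 h after chemical exposure began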
# Summary of the method: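 First, rat primary cortical cells were plated and, 2 h later, given test chemical as a 1/10 dilution. Finally, βIII-tubulin immunostaining enabled automated imaging of neurite length.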
# [13] = CCTE_Mundy_HCI_Cortical_Synap_Neur_Matur_NeuriteLength: CCTE's Synaptogenesis and Neurite Maturation Assay in rat cortical cells for Neurite Length, Mundy Lab (AID 2284214)
# Summary of the method: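 DMSO-normalised neurite length, from high-content imaging of anti-MAP2-stained rat cortical cells fixed at DIV 12. Glia were suppressed with AraC (DIV 5) before chemical exposure from DIV 7.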
# [14] = CCTE_Mundy_HCI_Cortical_Synap_Neur_Matur_NeuriteSpotCountPerNeuron: CCTE's Synaptogenesis and Neurite Maturation Assay in rat cortical cells for Neurite Spot Count per Neuron Count, Mundy Lab (AID 2284215)
# Summary of the method: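 High-content imaging counts synaptophysin puncta along MAP2-labelled neurites per neuron after chemical exposure of rat cortical cells from DIV 7 to termination at DIV 12 (AraC added DIV 5). Loss of signal relative to DMSO.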
# [15] = CCTE_Mundy_HCI_Cortical_Synap_Neur_Matur_SynapseCount: CCTE's Synaptogenesis and Neurite Maturation Assay in rat cortical cells for Synapse Count, Mundy Lab (AID 2284218)
# Summary of the method: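 Endpoint: synapses/neuron by HCI (synaptophysin puncta on MAP2-labelled neurites, Hoechst nuclei). Rat primary cortical cells, AraC DIV 5, dosed DIV 7, fixed DIV 12; DMSO negative control.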
# [16] = CCTE_Shafer_MEA_dev_LDH: CCTE's Lactate Dehydrogenase Assay for Cytotoxicity in the Neural Network Formation Assay, Shafer Lab (AID 2284068; active = hit-call score of the fitted dose curve at least 0.9, where 1 is the maximum;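 note: exposure for twelve days from plating with re-dosing on DIV 5 and 9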)
# Summary of the method: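 Developing rat cortical networks on MEA plates are exposed to compound for 12 days from plating. LDH activity is measured spectrophotometrically, with DMSO as baseline.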
# [17] = CCTE_Shafer_MEA_dev_AB: CCTE's Alamar Blue Assay for Cytotoxicity in the Neural Network Formation Assay, Shafer Lab (AID 2284083; active = hit-call score of the fitted dose curve at least 0.9, where 1 is the maximum;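 note: resazurin reduction fluorescence as viability of cultured neurons; twelve days of exposure from plating with re-dosing on DIV 5 and 9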)
# Summary of the method: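 Cytotoxicity companion to the developmental MEA: primary rat cortical neurons, 12-day exposure starting day 0, compound refreshed DIV 5 and 9; resazurin fluorescence, fitted against DMSO vehicle.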
# [18] = TAMU_PeakParms_SingleDonor1434_Chronotropy: Texas A&M University (TAMU) 1.5-hr Human Induced Pluripotent Stem Cell (iPSC)-derived Cardiomyocytes Calcium (Ca+2) Flux Assay for Cardiotoxicity: Chronotropy (changes in peak frequency) (AID 2284217); details: actives raise or lower the signal
# Summary of the method: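 Using fluorescent Ca2+ flux, average beats per second are measured in human iPSC-derived cardiomyocytes treated 90 min (0.5% DMSO vehicle, 0.2–100 uM). Non-beating data points are removed; activity is modeled in both directions relative to DMSO controls.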
# [19] = CCTE_Mundy_HCI_Cortical_Synap_Neur_Matur_BPCount: CCTE's Synaptogenesis and Neurite Maturation Assay in rat cortical cells for Branch Point Count, Mundy Lab (AID 2284211)
# Summary of the method: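 In this multiplexed morphology assay, cortical cells from rat receive chemicals at DIV 7 and are fixed at DIV 12, then immunostained and imaged; branch points are counted, with DMSO as baseline.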
# [20] = CCTE_Mundy_HCI_Cortical_NOG_NeuriteCount: CCTE's Neurite Outgrowth Assay in rat cortical cells for Neurite Count, Mundy Lab (AID 2284212);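 note: cells fixed about two days after chemical exposure began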
# Summary of the method: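 Rat cortical primary cells; compound added 2 h post-plating, 1/10 dilution of working solution. Anti-betaIII-tubulin/AF488 ICC; ArrayScan neurite count vs DMSO.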
smiles,measurement,setting,value
Cc1cc(CCN2CCN(c3nsc4ccccc34)CC2)cc2c1NC(=O)CC2(C)C,outcome,[1],inactive
same,outcome,[2],inactive
CC(C)(C)c1cc(C(C)(C)C)c(O)c(C(C)(C)C)c1,outcome,[1],inactive
NC(=O)N(O)[C@@H]1C=C[C@H](Oc2cccc(Oc3ccc(F)cc3)c2)C1,outcome,[1],inactive
same,outcome,[2],inactive
CN1CCC[C@H]1c1cccnc1,outcome,[1],inactive
same,outcome,[3],inactive
same,outcome,[4],inactive
same,outcome,[5],inactive
same,outcome,[6],inactive
same,outcome,[7],inactive
same,outcome,[8],inactive
same,outcome,[9],inactive
same,outcome,[10],inactive
same,outcome,[11],inactive
same,outcome,[12],inactive
same,outcome,[13],inactive
same,outcome,[14],inactive
same,outcome,[15],inactive
c1ccc2c(c1)ccc1ccccc12,outcome,[16],inactive
same,outcome,[17],inactive
same,outcome,[4],inactive
same,outcome,[5],inactive
same,outcome,[18],inactive
C=C(C)C(=O)OCCC(F)(F)C(F)(F)C(F)(F)C(F)(F)C(F)(F)C(F)(F)F,outcome,[16],inactive
same,outcome,[4],inactive
same,outcome,[5],inactive
c1ccc2c(c1)Cc1ccccc1-2,outcome,[16],inactive
same,outcome,[17],inactive
same,outcome,[4],inactive
same,outcome,[5],inactive
same,AC50,[18],50 µM (active)
c1ccc2cc3c(ccc4ccccc43)cc2c1,outcome,[16],inactive
same,outcome,[17],inactive
same,outcome,[4],inactive
same,outcome,[5],inactive
same,outcome,[18],inactive
CCc1ccc(CCOc2ccc(CC3SC(=O)NC3=O)cc2)nc1 (centres undefined),outcome,[1],inactive
OCCC(F)(F)C(F)(F)C(F)(F)C(F)(F)C(F)(F)C(F)(F)C(F)(F)C(F)(F)F,AC50,[16],28.5 µM (active)
same,outcome,[1],inactive
same,outcome,[17],inactive
same,outcome,[2],inactive
same,outcome,[4],inactive
same,AC50,[5],23.4 µM (active)
CC#C[C@]1(O)CC[C@H]2[C@@H]3CCC4=CC(=O)CCC4=C3[C@@H](c3ccc(N(C)C)cc3)C[C@@]21C,AC50,[16],16.4 µM (active) and 25.1 µM (active)
same,outcome,[1],inactive
same,AC50,[17],16.5 µM (active) and 25.4 µM (active)
same,outcome,[2],inactive
same,AC50,[4],1.07 µM (active) and 11.7 µM (active)
same,AC50,[5],6.26 µM (active) and 22.2 µM (active)
same,AC50,[6],9.67 µM (active) and 5.64 µM (active)
same,AC50,[7],10 µM (active)
same,AC50,[8],5 µM (active)
same,outcome,[9],inactive
same,outcome,[10],inactive
same,AC50,[11],25.7 µM (active)
same,AC50,[19],18.4 µM (active) and 27.4 µM (active)
same,AC50,[20],62 µM (active) and 24.4 µM (active)
same,AC50,[12],50 µM (active) and 23.6 µM (active)
same,AC50,[13],15.9 µM (active) and 27.7 µM (active)
same,AC50,[14],13.3 µM (active) and 25.5 µM (active)
same,AC50,[18],0.216 µM (active)
same,AC50,[15],13.3 µM (active) and 25.1 µM (active)
CCCCCCCCCCCCCCCS(=O)(=O)Oc1ccccc1,outcome,[1],inactive
